# Measured values as given in PubChem BioAssay AID1532 (PCMD, 2009).
# In all, about 110,000 compounds went through this assay and about 420 (0.38%) were called active. No stated cut-off is given here; in the data, active means inhibition above about 30% (passing the limit was not always enough); inconclusive means no clear call, values can overlap the other calls. Shown is part of a subset that was picked to be rich in actives.
# System: RmlC (dTDP-4-dehydrorhamnose 3,5-epimerase) and RmlD (dTDP-4-dehydrorhamnose reductase), coupled enzyme assay
# Assay: RmlC and RmlD coupled enzyme inhibitors, primary screen, biochemical, 384-well, compound mixtures, retest (AID 1532)
# Conditions: 384-well mixture HTS, at 5.5 µM, stronger effect = higher value
# [1] = measured here: mean retest inhibition
compound,measurement,setting,value
CCc1nnc(SCc2cccc(F)c2)nc1CC,inhibition,,-1.83% (inactive)
Cc1cccc(Nc2nc(NCCO)nc(N3CCCC3)n2)c1,inhibition,,-9.11% (inactive)
COCOc1cc(O)c(C(=O)/C=C/c2ccc(OCOC)c(OCOC)c2)c(OCOC)c1,inhibition,,4.09% (inactive)
COc1cc(/C=C/CO)cc(OC)c1O[C@@H]1O[C@H](CO)[C@@H](O)[C@H](O)[C@H]1O,inhibition,,-10.6% (inactive)
CC(C)NC(=O)NCCCCCCS(C)=O (stereo unspecified),inhibition,,-13.8% (inactive)
CCCCC1=CC2=CC(=O)C(C)(OC(=O)CC)C(=O)C2=CN1CCCOC(C)C (stereo unspecified),inhibition,,21.9% (inactive)
CC1=C(C)C(=O)OC(C(C)C2CCC3C4CC=C5CC(OC6OC(COC7OC(CO)C(O)C(O)C7O)C(O)C(O)C6O)CC(O)C5(C)C4CCC23C)C1 (stereo unspecified),inhibition,,-13.2% (inactive)
C/C=C(/C)C(=O)O[C@@H]1c2cc3c(c4c2[C@@]2(CO4)C(=O)C(OC)=C(OC)C=C2C[C@@H](C)[C@H]1C)OCO3,inhibition,,-2.38% (inactive)
C/C=C(\C)C(=O)NCCN1C2=NC[C@H](Cc3ccc(O)cc3)N2C[C@@H]1Cc1ccc(OC)cc1,inhibition,,6.27% (inactive)
COC(=O)CCCC1=CC2=CC(=O)C(C)(OC(=O)c3cccs3)C(=O)C2=CN1CC(C)C (stereo unspecified),inhibition,,6.81% (inactive)
O=C(C1=C[C@H](c2coc3ccccc3c2=O)C[C@H](OCc2ccc(CO)cc2)O1)N1CCN(Cc2ccccc2)CC1,inhibition,,13.6% (inactive)
C=CCNC(=O)c1ccc2c3n(nc2c1)-c1ccc(C)cc1CO3,inhibition,,-4.6% (inactive)
C[C@H]1CC[C@]2(O[C@@H](CCO)C[C@@H](O)[C@@H]2O)O1,inhibition,,6.2% (inactive)
C=C1C2C[C@H](O)C(C)(C)[C@@]2(O)[C@H](O)C[C@]23C[C@@](C)(O)[C@H](CC[C@H]12)[C@H]3O (stereo partly specified),inhibition,,-7.47% (inactive)
CCO[C@H]1OC(C(=O)Nc2ccccc2)=C[C@@H](C2CC2)[C@@H]1CCCO,inhibition,,-2.12% (inactive)
COc1ccc(CCNC(=O)C2CC3Cn4c(nc5cc(C)c(C)cc54)C3N2C)cc1 (stereo unspecified),inhibition,,5.88% (inactive)
O=C(NCc1ccccc1)C1=C[C@@H](c2ccccc2)C[C@@H](OCCCCO)O1,inhibition,,-11.4% (inactive)
COC(=O)CCCC1=CC2=C(c3ccccc3)C(=O)C(C)(OC(=O)C3CCCC3)C(=O)C2=CN1c1ccc(OC)cc1 (stereo unspecified),inhibition,,6.14% (inactive)
COc1ccc2c(c1)CC[C@@H]1[C@@H]2CC[C@]2(C)C(=O)CC[C@@H]12,inhibition,,0.97% (inactive)
C#CCOCCOCCOCCNc1nc(N2CCN(C(=O)[C@H](C(C)C)n3cc(CCO)nn3)CC2)nc(N2CCN(C(=O)[C@H]([C@@H](C)CC)n3cc(CCCN=C(N)N)nn3)CC2)n1,inhibition,,9.85% (inactive)
COC(=O)Cc1c(C)c2ccc(OCC(=O)NCc3ccc4c(c3)OCO4)cc2oc1=O,inhibition,,12.6% (inactive)
O=C(Nc1cc2ccccc2oc1=O)C1CCCCC1,inhibition,,-8.93% (inactive)
CC(=O)Oc1ccc(NC(=O)CCC2CCCCC2)c(C(=O)O)c1,inhibition,,0.91% (inactive)
CC(=O)Oc1ccc2c(C)c(CC(C)O)c(=O)oc2c1 (stereo unspecified),inhibition,,100% (active)
same,inhibition,[1],151%
CC(=O)Nc1cc2ccc(OC(C)=O)cc2oc1=O,inhibition,"above what the read-out allows, likely interference",671% (active)
O=C(Oc1ccccc1)Oc1ccc2c(c1)oc(=O)c1ccccc12,inhibition,,-16.4% (inactive)
C=CCC1(C(=O)N(C)Cc2ccccc2)CCN(C(=O)OC(C)(C)C)CC1,inhibition,,4.78% (inactive)
NC(=O)C[C@@H]1NC(=O)CNC(=O)c2cc([N+](=O)[O-])cc(I)c2NCCC(C(N)=O)NC1=O (stereo partly specified),inhibition,,-2.76% (inactive)
O=C1c2ccccc2S(=O)(=O)c2cc(N3CCN(c4ccccn4)CC3)ccc21,inhibition,,-10.5% (inactive)
C=CCSc1nnc2c(n1)-c1cccc3cccc-2c13,inhibition,,10.4% (inactive)
COc1ccc(-c2nc3c(s2)CCc2onc(-c4ccc(Br)cc4)c2-3)cc1,inhibition,,-14.4% (inactive)
COC(C[C@@H](O)C[C@@H](O)[C@H](C)OCc1ccccc1)OC,inhibition,,1.16% (inactive)
C=CC(COCc1ccccc1)N(Cc1ccccc1)S(=O)(=O)c1ccccc1Br (stereo unspecified),inhibition,,14.3% (inactive)
CC(C)C[C@H](CO)Nc1nc(N(C)c2cccc(Cl)c2)c2ncn(C(C)C)c2n1,inhibition,,4.1% (inactive)
NCCCC[C@@H]1NC(=O)[C@H](CCC(=O)O)NC(=O)c2cc([N+](=O)[O-])cc(I)c2NCC[C@@H](C(N)=O)NC1=O,inhibition,,-2.74% (inactive)
COC(C[C@@H](O)C[C@H](O)[C@H](C)OCc1ccccc1)OC,inhibition,,8.66% (inactive)
COc1cccc(NC(=S)N(CCc2c(C)[nH]c3ccccc23)Cc2ccco2)c1,inhibition,,-5.74% (inactive)
O=c1cc(-c2ccccc2)[nH]c2cc(F)ccc12,inhibition,,2.31% (inactive)
C=CCCN(Cc1ccccc1)S(=O)(=O)c1ccccc1Br,inhibition,,17.6% (inactive)
CC1CCN(c2oc(-c3ccccc3F)nc2C#N)CC1,inhibition,,19.3% (inactive)
COc1ccccc1-c1nnc(SCC(=O)N2CC(C)CC(C)C2)o1 (stereo unspecified),inhibition,,-13.8% (inactive)
COc1ccccc1-c1nc(C#N)c(N2CCC(C(N)=O)CC2)o1,inhibition,,31.8% (active)
same,inhibition,[1],33.6%
O=C(NC1CC1)C1=C[C@H](c2coc3ccccc3c2=O)C[C@H](OCCCCO)O1,inhibition,,-32.1% (inactive)
O=C(C1=C[C@H](C2CC2)C[C@H](OCc2ccc(CO)cc2)O1)N1CCN(Cc2ccccc2)CC1,inhibition,,2.28% (inactive)
